# Data taken from PubChem BioAssay AID504369 (National Center for Advancing Translational Sciences (NCATS), 2011).
# The source made the active and inactive calls. The rule behind the calls is not given here.
# Experiment: Counterscreen for Identifying a Potential Treatment of Ataxia-Telangiectasia: SAR for Probe
# Settings: cell-free AlphaLISA pKAP1 detection artifact counterscreen; series mostly up to 154 µM; activity change: at the top concentration
# Description: NIH Chemical Genomics Center [NCGC] NIH Molecular Libraries Probe Centers Network [MLPCN] MLPCN Grant: MH089030-01 Assay Submitter (PI): Wei Zheng and Yosef Shiloh Ataxia-telangiectasia (A-T) is a devastating and progressive disease for which, there is no cure. Although A-T is a multisystem disease, it is stereotyped characterized by its neurological symptoms such as truncal ataxia, due to cerebellar cortical degeneration of the Purkinje and granule cells. Other symptoms of A-T are telangiectasias (dilated blood vessels), primary immunodeficiency, marked sensitivity to ionizing radiation (IR), chromosomal instability and predisposition to cancer. The underlying genetic cause of A-T is null mutations in the ATM (A-T mutated) gene. ATM is a nuclear serine/threonine kinase that functions as a master regulator of the cellular responses to double strand breaks (DSBs) in the DNA. Upon activation by DSBs, ATM phosphorylates a plethora of downstream targets, including KAP-1 on Ser82452. […] To screen for small molecules that will compensate for the loss of ATM in cells derived from A-T patients, we monitored KAP-1 phosphorylation as a readout for ATM-like activity using an AlphaLISA assay.
# qHTS Assay Protocol: 1. […] Readout, EnVision, EnVision plate reader. […] EnVision protocol for 1536-well AlphaScreen read (30ms excitation, 100ms read), about 10 min/plate. […]
row,SMILES,activity change
1,CC(=O)c1c(O)c(C)c(O)c(Cc2c(O)c3c(c(C(=O)/C=C/c4ccccc4)c2O)OC(C)(C)C=C3)c1O,13.5% (inactive)
